Hits are enriched below; roughly 3.1% of the tested compounds scored in any of these assays.
UBC13 inh: blocks human UBC13 polyubiquitin chain formation; 330,000 compounds, 0.47% hits; TR-FRET; inhibition, % at 20 µM; in the data active means inhibition above about 45%, passing the limit was not always enough
MEKK2 mut-MEK5: signal of MEK5 binding to mutant human MEKK2 PB1 domain | bead flow cytometry, Alexa488-MEK5 binding to MEKK2 mutant | percent response, % at 10 µM | 290,000 compounds, 0.35% hits; in the data active means percent response above about 24%, passing the limit was not always enough
MEKK3 PB1 HTS: raises or lowers MEK5 binding to the human MEKK3 PB1 domain; bead-based flow cytometry, Alexa488-MEK5 binding to MEKK3; actives lie on both sides; 0 = blocked by unlabeled MEK5, 100 = vehicle; AID 1529; binding response (% of control), % at 10 µM; 290,000 compounds, 1.4% hits; Q99759;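 active means binding response more than 3 SD above or below the average of its plate-row segment, actives on both sides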;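 further: Alexa488 bead fluorescence after subtracting the streptavidin-only scavenger bead signal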
Target sequence (Q99759 whole entry, looked up, the tested form may be a part): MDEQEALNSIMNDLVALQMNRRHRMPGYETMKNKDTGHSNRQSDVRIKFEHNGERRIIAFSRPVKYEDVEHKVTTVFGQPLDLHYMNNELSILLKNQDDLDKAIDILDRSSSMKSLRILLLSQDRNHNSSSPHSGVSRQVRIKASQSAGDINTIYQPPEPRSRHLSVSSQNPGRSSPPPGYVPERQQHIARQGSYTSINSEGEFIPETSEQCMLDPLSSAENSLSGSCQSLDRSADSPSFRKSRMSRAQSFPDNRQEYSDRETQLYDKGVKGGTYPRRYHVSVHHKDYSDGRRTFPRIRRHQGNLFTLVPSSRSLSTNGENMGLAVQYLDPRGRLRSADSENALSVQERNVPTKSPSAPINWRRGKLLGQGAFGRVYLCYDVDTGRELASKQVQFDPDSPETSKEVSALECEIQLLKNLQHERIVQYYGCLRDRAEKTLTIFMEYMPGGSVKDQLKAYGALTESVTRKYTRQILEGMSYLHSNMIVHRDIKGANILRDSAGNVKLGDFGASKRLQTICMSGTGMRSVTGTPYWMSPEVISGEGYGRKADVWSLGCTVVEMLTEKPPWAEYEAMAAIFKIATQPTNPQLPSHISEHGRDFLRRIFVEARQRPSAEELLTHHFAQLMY
PREPL inhibitor: inhibitors of human prolyl oligopeptidase-like enzyme PREPL. Q4J6C6. AID 2751. inhibition, % at 5.96 µM. 320,000 compounds, 0.68% hits. recombinant PREPL, fluorescence polarization activity-based probe; in the data active means inhibition above about 43%
ATG4B inh: ATG4B (human) cysteine protease inhibition | ATG4B cleavage of LC3-PLA2, NBD-HPC fluorescence, 1 h | inhibition, % at 8.33 µM | 340,000 compounds, 0.51% hits | AID 504462; in the data active means inhibition above about 40%
MEKK2 WT-MEK5: raises or lowers MEK5 binding to wildtype human MEKK2 PB1 domain. Q9Y2U5. bead flow cytometry, Alexa488-MEK5 binding to MEKK2 WT; actives lie on both sides. binding response (% of control), % at 10 µM. 290,000 compounds, 1.1% hits. AID 1531; in the data active means binding response below about 67% or above about 130%
MEKK2wt confirm: raises or lowers MEK5 binding to wildtype human MEKK2, retest; 5,900 compounds, 2.4% hits; bead flow cytometry, Alexa488-MEK5 binding to MEKK2 WT; actives lie on both sides; AID 1892; binding response (% of control), % at 10 µM; shares compounds with MEKK3 PB1 HTS; in the data active means binding response below about 16% or above about 210%; inactive means in between
MEKK2mut-MEK5: signal of MEK5 binding to mutant human MEKK2, retest; 5,900 compounds, 2% hits; bead flow cytometry, Alexa488-MEK5 binding to MEKK2 mutant; shares compounds with MEKK3 PB1 HTS; percent response, % at 10 µM; in the data active means percent response mostly above about 71%, no sharp cut-off; inactive means mostly below about 38%;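 further: higher means compound restores mutant binding toward wildtype level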
MEKK3-MEK5 inh: MEKK3-MEK5 PB1 inhibition, single concentration confirmation | binding response (% of control), % at 10 µM | AID 1894 | bead flow cytometry, Alexa488-MEK5 binding to MEKK3; hits give low values | 5,900 compounds, 1.8% hits | shares compounds with MEKK3 PB1 HTS;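 active means binding response below 72% of control, or above a set upper limit, though filed actives all read lower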
Numbers stand for hits; 0 = inactive; ? = inconclusive; - = no result shown; [ ] = another dose, or the depositor's remark.

SMILES	UBC13 inh	MEKK2 mut-MEK5	MEKK3 PB1 HTS	PREPL inhibitor	ATG4B inh	MEKK2 WT-MEK5	MEKK2wt confirm	MEKK2mut-MEK5	MEKK3-MEK5 inh
Cc1cccc(C(=O)NCc2nnc3c4ccccc4c(-c4ccccc4)nn23)c1	0	0	146	0	0	0	0	0	0
O=C1NC(=O)C(Cc2ccc(Cl)cc2)(c2ccccc2)N1 (stereo unspecified)	-	-	-	-	0	-	-	-	-
Cc1ccc(NC(=O)C2CCN(S(C)(=O)=O)CC2)cc1Cl	0	0	0	0	0	0	-	-	-
N#Cc1cccc(C#N)c1Oc1ccc(N)cc1	0	0	0	0	0	0	-	-	-
COc1cccc2c1C(=O)C=C(C)C2=O	0	0	0	0	0	0	-	-	-
CCOC(=O)/C(C#N)=C/c1cc2ccccc2nc1N1CCOCC1	0	0	66[inhibitor]	0	0	0	0	0	0
COCCN(C(=O)C1CC1)c1nnc(-c2cccc(C)c2)s1	0	0	0.0[inhibitor]	0	0	0.0[inhibitor]	0	0	0
Cn1c(Cc2ccc3c(c2)OCO3)nnc1SCC(=O)NC(C)(C)C	0	0	65[inhibitor]	0	0	0	0	0	0
C=CCC[C@@H](Cc1ccc(F)cc1)C(=O)OC[C@@H](NC(=O)[C@@H](CC=C)CC(=O)N(CCO)Cc1ccccc1)c1ccccc1	0	-	-	0	0	-	-	-	-
Cc1ccc(S(=O)(=O)n2[nH]c(=O)cc2NC(=O)c2cccs2)cc1	0	0	1.0[inhibitor]	0	-	-4.0[inhibitor]	0	0	0
Cc1ccc(S(=O)(=O)N2CCN(CC(=O)N/N=C/C=C/c3ccccc3)CC2)cc1	0	0	138	0	0	0	0	0	0
CCCCCCOC(=O)C(C#N)c1nc2ccccc2nc1N1CCN(CC)CC1 (stereo unspecified)	0	0	0	0	0	158	0	0	0
Cc1n[nH]c(C)c1Sc1ccccc1[N+](=O)[O-]	0	0	57[inhibitor]	0	0	0	0	0	0
Cc1csc(NC(=O)c2sc3nc(-c4cccs4)ccc3c2N)n1	0	0	0	0	0	66[inhibitor]	0	0	0
CCCCCCSc1ccc(-c2nc3cc(C)ccn3c2NC2CCCCC2)cc1	0	-	-	0	0	-	-	-	-
CCN1CCN(C(=S)Nc2cccc(Cl)c2)CC1	0	0	0	0	0	0	-	-	-
CCC(C(=O)OCC(=O)Nc1cc(Cl)cc(Cl)c1)c1ccccc1 (stereo unspecified)	0	0	0	0	0	0	-	-	-
COC(=O)n1ccc(C(=O)Nc2ccccc2F)n1	0	0	3.0[inhibitor]	0	0	3.0[inhibitor]	0	0	0
c1ccc(C(c2ccccc2)c2ccn[nH]2)cc1	0	0	0	0	0	0	-	-	-
CCc1ccc2nc(N(CCCN(C)C)C(=O)c3ccc(S(=O)(=O)N(C)C4CCCCC4)cc3)sc2c1	48	51	0	0	0	210	0	0	0
C=CCc1cccc(CNc2c(C)cc(C)cc2C)c1O	0	0	70[inhibitor]	0	0	0	0	0	0
O=C(CCc1nc(-c2ccccc2F)no1)NC1CCN(Cc2ccccc2)CC1	0	24	0	0	0	0	0	0	0
CC(C)N1CCN(Cc2coc3ccccc3c2=O)CC1CCO (stereo unspecified)	0	0	131	0	0	0	0	0	64
CCn1c(SCC(=O)NNC(=S)Nc2ccc(C)cc2)nnc1-c1ccc(Cl)cc1	0	0	134.0	0	0	0	0	0	0
Cc1ccc(S(=O)(=O)c2c(C)cc(-c3ccccc3)[nH]c2=O)cc1	0	0	143.0	0	0	134.0	0	0	0
SMILES	UBC13 inh	MEKK2 mut-MEK5	MEKK3 PB1 HTS	PREPL inhibitor	ATG4B inh	MEKK2 WT-MEK5	MEKK2wt confirm	MEKK2mut-MEK5	MEKK3-MEK5 inh
CC1CCC2(CC1)NC(=O)N(CC(=O)Nc1ccc3[nH]c(=O)[nH]c3c1)C2=O (stereo unspecified)	0	-	-	0	0	-	-	-	-
COc1ccc(NC(=O)N(C)C[C@H]2Oc3ccc(NS(=O)(=O)c4ccc(F)cc4)cc3C(=O)N([C@H](C)CO)C[C@@H]2C)cc1	0	-	-	0	0	-	-	-	-
C[C@@H]1CN([C@@H](C)CO)C(=O)Cc2cc(NC(=O)Nc3ccc(F)cc3)ccc2O[C@@H]1CN(C)Cc1ccc(Cl)c(Cl)c1	0	-	-	0	0	-	-	-	-
COc1ccc(S(=O)(=O)N2CCC(C(=O)NCCc3ccc4c(c3)OCO4)CC2)cc1	?	0	48[inhibitor]	0	0	0	0	0	0
Cc1onc(-c2ccccc2)c1C(=O)Nc1sc2c(c1C(N)=O)CCC2	0	0	2.0[inhibitor]	0	0	2.0[inhibitor]	0	0	0
CC(C)NC(=O)C1CCN(C(=O)N(C)C)CC1	0	0	1.0[inhibitor]	0	0	-3.0[inhibitor]	0	0	0
CCN(C(=O)CSc1nc2ccc(Cl)cc2[nH]1)C1CCS(=O)(=O)C1 (stereo unspecified)	0	-	-	0	0	-	-	-	-
COc1ccccc1/C=C/C=N/n1c(-c2cc(C)[nH]n2)n[nH]c1=S	0	0	0	0	0	0	-	-	-
O=[N+]([O-])c1cccc(-c2csc(Nc3ccccc3)n2)c1	0	0	0	0	0	0	-	-	-
CC(C)OC(=O)CSc1nc2ncccc2[nH]1	0	0	33.0[inhibitor]	0	0	45.0[inhibitor]	0	0	0
COc1ccccc1C(=O)Nc1ccccc1SC(=O)c1ccccc1OC	0	0	0	0	0	0	-	-	-
CCN(CC)CCCNC(=O)c1[nH]c2ccccc2c1Sc1ccc(Cl)cc1	0	38	0	0	0	163	0	0	0
Fc1cccc(Nc2nc(Cl)nc(Cl)n2)c1	0	0	3.0[inhibitor]	0	0	3.0[inhibitor]	0	0	0
COc1cccc(CC2(CO)CCCN(Cc3[nH]c4ccc(C)cc4c3C)C2)c1 (stereo unspecified)	0	0	0	0	0	157.0	0	0	0
CN(C)CCCN(C(=O)c1ccc(S(=O)(=O)N(C)Cc2ccccc2)cc1)c1nc2c(F)cccc2s1	0	40	0	0	0	196	0	0	0
Cc1ccccc1OCC(=O)N/N=C/c1cccc(Oc2ccc([N+](=O)[O-])cc2[N+](=O)[O-])c1	0	0	132	0	0	0	0	0	0
CC1(C)Cc2c(C#N)c(N)sc(=S)c2CO1	0	0	0	0	0	0	-	-	-
O=C(CSCc1ccc(Cl)c(Cl)c1)Nc1c[nH]c(=O)[nH]c1=O	0	0	71[inhibitor]	0	0	0	0	0	0

High-throughput results as filed in PubChem.
